Here are results for 66 targets from the supplement of paper PMC12067093, “Discovery and optimisation of a covalent ligand for TRIM25 and its application to targeted protein ubiquitination” (Chemical Science, 2025).

The full data set covers some 21,000 targets. This sample favours those with the largest changes.

Compound in this test: Cc1cc(ccc1-c1ccccc1)C(=O)N1CCCN(CC1)C(=O)CCl [compound 10]
Description: probe-labelled cysteine peptide fold change vs DMSO (competition) (log2 fold change); higher = less target engagement (more negative = stronger competition). Particulars: THP-1, incubation time: 4 h.
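Also: competitive profiling in live THP-1 cells: cysteine peptides tagged with an iodoacetamide desthiobiotin (IA-DTB) probe, intensity after compound treatment relative to DMSO-treated cells.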

Chain of UniProt P54578 (P54578 whole entry, looked up): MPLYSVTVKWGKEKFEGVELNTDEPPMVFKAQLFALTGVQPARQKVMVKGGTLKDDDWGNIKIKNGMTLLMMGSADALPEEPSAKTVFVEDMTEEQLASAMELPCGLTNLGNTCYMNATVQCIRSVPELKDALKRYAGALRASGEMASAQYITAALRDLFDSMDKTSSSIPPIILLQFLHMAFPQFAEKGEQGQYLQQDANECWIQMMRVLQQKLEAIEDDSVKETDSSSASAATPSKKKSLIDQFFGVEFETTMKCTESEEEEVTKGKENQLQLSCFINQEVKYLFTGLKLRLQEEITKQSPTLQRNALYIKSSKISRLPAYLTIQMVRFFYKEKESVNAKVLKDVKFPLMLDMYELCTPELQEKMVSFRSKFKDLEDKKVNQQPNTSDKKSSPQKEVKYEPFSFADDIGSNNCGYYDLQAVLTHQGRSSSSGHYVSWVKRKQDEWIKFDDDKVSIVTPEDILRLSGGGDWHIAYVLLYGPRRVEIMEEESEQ
Chain of UniProt Q9GZX9 (Q9GZX9 whole entry, looked up): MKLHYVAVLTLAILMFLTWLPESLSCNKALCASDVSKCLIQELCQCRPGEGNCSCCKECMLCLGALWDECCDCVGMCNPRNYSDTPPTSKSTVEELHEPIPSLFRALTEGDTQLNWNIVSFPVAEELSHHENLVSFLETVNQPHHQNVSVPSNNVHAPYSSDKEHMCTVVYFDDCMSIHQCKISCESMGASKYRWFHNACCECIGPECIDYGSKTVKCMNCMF
Chain of UniProt Q9C035 (Q9C035 whole entry): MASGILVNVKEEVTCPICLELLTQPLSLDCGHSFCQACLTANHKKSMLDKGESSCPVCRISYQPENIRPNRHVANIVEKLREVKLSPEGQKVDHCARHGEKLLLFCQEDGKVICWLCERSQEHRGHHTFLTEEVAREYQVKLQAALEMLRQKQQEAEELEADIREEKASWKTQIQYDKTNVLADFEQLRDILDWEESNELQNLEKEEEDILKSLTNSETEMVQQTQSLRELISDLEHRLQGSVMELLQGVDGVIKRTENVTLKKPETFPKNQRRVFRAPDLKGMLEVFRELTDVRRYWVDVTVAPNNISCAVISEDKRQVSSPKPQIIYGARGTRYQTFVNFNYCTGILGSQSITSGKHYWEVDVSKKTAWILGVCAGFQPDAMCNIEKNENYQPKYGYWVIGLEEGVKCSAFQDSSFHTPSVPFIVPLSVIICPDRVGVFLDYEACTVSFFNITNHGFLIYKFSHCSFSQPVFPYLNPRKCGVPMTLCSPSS
Chain of UniProt Q15631 (Q15631 whole entry): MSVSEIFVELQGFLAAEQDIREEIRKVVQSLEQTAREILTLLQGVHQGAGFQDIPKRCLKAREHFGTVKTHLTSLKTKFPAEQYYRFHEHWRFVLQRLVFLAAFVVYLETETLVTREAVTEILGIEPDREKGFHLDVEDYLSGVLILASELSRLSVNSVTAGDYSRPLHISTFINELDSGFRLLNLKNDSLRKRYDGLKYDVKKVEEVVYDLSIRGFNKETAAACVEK
Chain of UniProt Q8TBC4 (Q8TBC4 whole entry, looked up): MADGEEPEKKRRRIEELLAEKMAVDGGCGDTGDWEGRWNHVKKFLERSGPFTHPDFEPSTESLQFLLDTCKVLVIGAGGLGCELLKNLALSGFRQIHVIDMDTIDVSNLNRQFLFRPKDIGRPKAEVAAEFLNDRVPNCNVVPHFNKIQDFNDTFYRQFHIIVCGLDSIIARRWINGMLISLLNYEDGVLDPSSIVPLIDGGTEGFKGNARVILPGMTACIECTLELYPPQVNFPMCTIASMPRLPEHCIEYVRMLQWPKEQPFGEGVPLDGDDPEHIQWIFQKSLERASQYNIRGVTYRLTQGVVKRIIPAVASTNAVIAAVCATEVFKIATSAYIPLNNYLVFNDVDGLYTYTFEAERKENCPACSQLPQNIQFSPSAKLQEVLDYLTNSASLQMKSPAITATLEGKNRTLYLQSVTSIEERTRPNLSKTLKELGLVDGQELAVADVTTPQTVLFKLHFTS
Chain of UniProt Q8NBS9 (Q8NBS9 whole entry, looked up): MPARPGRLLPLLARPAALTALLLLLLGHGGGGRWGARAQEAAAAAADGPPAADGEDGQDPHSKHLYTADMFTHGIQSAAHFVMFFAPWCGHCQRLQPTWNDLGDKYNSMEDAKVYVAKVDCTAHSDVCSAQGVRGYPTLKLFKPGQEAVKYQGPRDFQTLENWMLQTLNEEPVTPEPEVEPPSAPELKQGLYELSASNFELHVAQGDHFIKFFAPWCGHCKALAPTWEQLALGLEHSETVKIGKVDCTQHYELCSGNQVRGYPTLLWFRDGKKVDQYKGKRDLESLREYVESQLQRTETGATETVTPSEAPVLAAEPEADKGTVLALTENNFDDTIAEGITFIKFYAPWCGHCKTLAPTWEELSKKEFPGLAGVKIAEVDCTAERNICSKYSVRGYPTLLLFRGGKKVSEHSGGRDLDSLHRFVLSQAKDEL
Chain of UniProt Q9Y3C8 (Q9Y3C8 whole entry, looked up): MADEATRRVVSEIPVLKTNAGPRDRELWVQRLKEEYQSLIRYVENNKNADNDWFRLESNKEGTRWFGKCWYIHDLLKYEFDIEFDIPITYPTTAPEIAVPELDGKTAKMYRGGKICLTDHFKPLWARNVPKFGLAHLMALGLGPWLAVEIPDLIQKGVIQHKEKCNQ
Chain of UniProt O60636 (O60636 whole entry): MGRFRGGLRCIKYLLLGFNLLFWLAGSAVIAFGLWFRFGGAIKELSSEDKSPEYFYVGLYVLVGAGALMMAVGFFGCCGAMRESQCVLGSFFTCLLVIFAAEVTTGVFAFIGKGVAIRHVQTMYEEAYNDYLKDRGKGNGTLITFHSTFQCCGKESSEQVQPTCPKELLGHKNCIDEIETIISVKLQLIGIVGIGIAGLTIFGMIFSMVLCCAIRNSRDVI
Chain of UniProt P08670 (P08670 whole entry, looked up): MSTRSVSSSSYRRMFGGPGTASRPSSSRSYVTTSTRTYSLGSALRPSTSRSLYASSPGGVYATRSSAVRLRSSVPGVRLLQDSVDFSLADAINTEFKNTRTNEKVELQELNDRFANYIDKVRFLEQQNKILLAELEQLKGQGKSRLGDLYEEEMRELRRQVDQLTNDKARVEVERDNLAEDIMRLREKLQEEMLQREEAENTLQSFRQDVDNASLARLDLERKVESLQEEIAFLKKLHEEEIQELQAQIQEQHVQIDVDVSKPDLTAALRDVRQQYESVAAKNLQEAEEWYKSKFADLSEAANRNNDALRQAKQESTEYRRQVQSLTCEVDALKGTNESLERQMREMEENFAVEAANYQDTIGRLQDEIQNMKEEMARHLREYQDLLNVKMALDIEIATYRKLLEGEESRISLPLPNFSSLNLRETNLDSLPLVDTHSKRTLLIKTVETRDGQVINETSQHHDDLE
Chain of UniProt Q9NPG3 (Q9NPG3 whole entry, looked up): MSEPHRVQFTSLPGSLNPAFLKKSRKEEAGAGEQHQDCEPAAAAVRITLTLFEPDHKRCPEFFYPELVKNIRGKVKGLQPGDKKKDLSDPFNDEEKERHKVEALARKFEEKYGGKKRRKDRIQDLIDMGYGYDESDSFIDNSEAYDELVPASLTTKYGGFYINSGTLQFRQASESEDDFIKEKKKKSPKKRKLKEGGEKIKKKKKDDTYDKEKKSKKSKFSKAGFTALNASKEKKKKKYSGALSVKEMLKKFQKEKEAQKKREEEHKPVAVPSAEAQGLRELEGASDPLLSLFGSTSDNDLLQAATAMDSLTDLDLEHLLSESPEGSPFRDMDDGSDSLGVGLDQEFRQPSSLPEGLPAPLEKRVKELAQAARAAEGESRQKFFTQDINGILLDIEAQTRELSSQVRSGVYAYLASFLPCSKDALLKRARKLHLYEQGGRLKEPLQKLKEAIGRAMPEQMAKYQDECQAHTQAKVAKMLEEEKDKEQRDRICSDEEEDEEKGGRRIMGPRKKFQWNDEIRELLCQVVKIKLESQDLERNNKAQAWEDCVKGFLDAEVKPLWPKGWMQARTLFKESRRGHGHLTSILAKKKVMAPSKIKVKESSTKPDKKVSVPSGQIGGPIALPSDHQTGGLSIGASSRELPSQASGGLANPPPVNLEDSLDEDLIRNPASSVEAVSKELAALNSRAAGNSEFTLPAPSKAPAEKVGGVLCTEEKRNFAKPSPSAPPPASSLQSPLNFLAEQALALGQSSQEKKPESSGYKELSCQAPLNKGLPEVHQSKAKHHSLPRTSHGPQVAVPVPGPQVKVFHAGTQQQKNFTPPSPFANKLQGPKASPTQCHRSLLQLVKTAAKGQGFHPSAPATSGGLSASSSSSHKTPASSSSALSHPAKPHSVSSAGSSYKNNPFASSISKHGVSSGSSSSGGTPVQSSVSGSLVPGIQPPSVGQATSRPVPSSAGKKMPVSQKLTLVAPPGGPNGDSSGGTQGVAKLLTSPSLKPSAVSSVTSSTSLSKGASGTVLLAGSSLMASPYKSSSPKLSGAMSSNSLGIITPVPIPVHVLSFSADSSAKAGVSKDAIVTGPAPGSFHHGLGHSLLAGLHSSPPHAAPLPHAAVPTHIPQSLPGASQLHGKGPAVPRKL
Chain of UniProt Q9NX07 (Q9NX07 whole entry, looked up): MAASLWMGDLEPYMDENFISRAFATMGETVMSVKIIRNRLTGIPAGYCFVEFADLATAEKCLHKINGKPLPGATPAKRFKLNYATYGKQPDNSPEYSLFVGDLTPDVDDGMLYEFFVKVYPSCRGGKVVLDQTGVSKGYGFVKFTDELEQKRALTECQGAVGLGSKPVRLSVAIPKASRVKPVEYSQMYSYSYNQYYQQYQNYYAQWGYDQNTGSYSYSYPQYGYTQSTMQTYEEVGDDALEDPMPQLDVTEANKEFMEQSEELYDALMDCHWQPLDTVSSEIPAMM
Chain of UniProt P60604 (P60604 whole entry): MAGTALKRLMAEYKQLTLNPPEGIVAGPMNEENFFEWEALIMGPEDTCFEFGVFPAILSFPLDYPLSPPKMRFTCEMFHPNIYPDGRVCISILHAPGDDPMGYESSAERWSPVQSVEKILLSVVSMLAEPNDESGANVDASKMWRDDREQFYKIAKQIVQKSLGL
Chain of UniProt P10599 (P10599 whole entry, looked up): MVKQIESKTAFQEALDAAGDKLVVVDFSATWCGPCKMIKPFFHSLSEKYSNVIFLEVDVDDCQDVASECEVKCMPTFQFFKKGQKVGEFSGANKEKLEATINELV

As for “TSPAN2_O60636_164_ESSEQVQPTCPK (UniProt O60636)”, the “probe-labelled cysteine peptide fold change” value (10 µM) is -0.411 and the “probe-labelled cysteine peptide fold change” value (50 µM) was -0.422.
The corresponding values for “UBAP2_Q5T6F2_71_NQDECIVALHDCNGDVNK (UniProt Q5T6F2)” are 0.0613 and -0.0464.
For “TRMT10C_Q7L0Y3_78_SSVQEECVSTISSSKDEDPLAATR (UniProt Q7L0Y3)”, in that order: -0.141 and -0.518.
The corresponding values for “VIM_P08670_328_RQVQSLTCEVDALK (UniProt P08670)” are 0.00911 and -0.139.
“TRIM25_Q14258_498_FTYCSQVLGLHCYK (UniProt Q14258)”: the “probe-labelled cysteine peptide fold change” value is, setting by setting: (10 µM) -1.23; (50 µM) -2.92.
The corresponding values for “TRMT2A_Q8IZ69_270_GGTCAVAAPFDTVHIPEATK (UniProt Q8IZ69)” are -0.0935 and -0.357.
The corresponding values for “TRAPPC6A_O75865_124_FLAFTCGLLR (UniProt O75865)” are 0.203 and 0.608.
In the case of “TRIM25_Q14258_119_TCLVCMASFCQEHLQPHFDSPAFQDHPLQPPVR (UniProt Q14258)”, the “probe-labelled cysteine peptide fold change” value by setting is: (10 µM) 0.371; (50 µM) 0.313.
For “VRK3_Q8IV63_418_FVDKPGPFVGPCGHWIRPSETLQK (UniProt Q8IV63)”, in that order: -0.347 and -1.2.
For “UBAP1_Q9NZ09_243_ATLDFKPLHKPNGFITLPQLGNCEK (UniProt Q9NZ09)”, the “probe-labelled cysteine peptide fold change” value reads like this: (10 µM) -0.239; (50 µM) -1.36.
The corresponding values for “UBR5_O95071_572_VGVLMESVWNMNDSCR (UniProt O95071)” are -0.0405 and 0.0537.
For “USP48_Q86UV5_652+658_KEEEELNFNEDILCPHGELCISENERR (UniProt Q86UV5)”, the “probe-labelled cysteine peptide fold change” value reads like this: (10 µM) -0.493; (50 µM) -1.42.
The corresponding values for “USP24_Q9UPU5_995_QLCSPVDNIQIFTNDSLLTVNK (UniProt Q9UPU5)” are 0.165 and 0.107.
The corresponding values for “USP40_Q9NVE5_1054_RIEICLEPLQK (UniProt Q9NVE5)” are 0.0209 and -0.0411.
For “TRNAU1AP_Q9NX07_157_ALTECQGAVGLGSKPVR (UniProt Q9NX07)”, in that order: -0.212 and -0.171.
For “VCPIP1_Q96JH7_469+472_CLLCGALSELHVPPEWLAPGGK (UniProt Q96JH7)”, the “probe-labelled cysteine peptide fold change” value by setting is: (10 µM) -0.12; (50 µM) 0.233.
The corresponding values for “TRRAP_Q9Y4A5_2513_STPIGTSCQGAMLPSITNVINLADSHDR (UniProt Q9Y4A5)” are 0.223 and 0.295.
Regarding “UHRF1BP1L_A0JNW5_398_NGWANELLHEFECNVEMLK (UniProt A0JNW5)”, the “probe-labelled cysteine peptide fold change” value by setting is: (10 µM) -0.0203; (50 µM) -0.158.
In the case of “VAPA_Q9P0L0_128_CVFEMPNENDK (UniProt Q9P0L0)”, the “probe-labelled cysteine peptide fold change” value (10 µM) is -0.217 and the “probe-labelled cysteine peptide fold change” value (50 µM) is -0.121.
The corresponding values for “TRRAP_Q9Y4A5_3535_IYPYLVMNDACLTESR (UniProt Q9Y4A5)” are -0.136 and -0.0829.
The corresponding values for “TRMT1_Q9NXH9_621_GDQCCYSHSPPTPR (UniProt Q9NXH9)” are -0.0265 and -0.0659.
The corresponding values for “VAPA_Q9P0L0_179_KLMEECK (UniProt Q9P0L0)” are -0.0535 and -0.275.
Consider “UBR4_Q5T4S7_2619_QLEGDCCSFITQLVNHFWK (UniProt Q5T4S7)”, for which the “probe-labelled cysteine peptide fold change” value is, setting by setting: (10 µM) -0.0425; (50 µM) -0.45.
The corresponding values for “UBR7_Q8N806_46_CSYSQGSVKR (UniProt Q8N806)” are -0.118 and -0.607.
For “UBE2G2_P60604_75_FTCEMFHPNIYPDGR (UniProt P60604)”, in that order: -0.0589 and -0.214.
For UBA6_A0AVT1_721_ALQLLHCFPLDIR, in that order: 0.0248 and 0.215.
With “UBL7_Q96S82_66_LQESVPDPELIDLIYCGR (UniProt Q96S82)”, the “probe-labelled cysteine peptide fold change” value by setting is: (10 µM) -0.109; (50 µM) -0.328.
For “UBR7_Q8N806_137_YNDNFFGLYCICK (UniProt Q8N806)”, the “probe-labelled cysteine peptide fold change” value (10 µM) came to 0.0481 and the “probe-labelled cysteine peptide fold change” value (50 µM) is -0.0777.
For “USP40_Q9NVE5_50_NQGGTCYLNSLLQTLHFTPEFR (UniProt Q9NVE5)”, the “probe-labelled cysteine peptide fold change” value is -0.592 (10 µM) and -1.83 (50 µM).
For “USP3_Q9Y6I4_98_CDDFVVNDTK (UniProt Q9Y6I4)”, in that order: -0.0308 and -0.0909.
For “UBR4_Q5T4S7_2618+2619_QLEGDCCSFITQLVNHFWK (UniProt Q5T4S7)”, in that order: 0.0442 and -1.45.
Regarding “TSN_Q15631_225_ETAAACVEK (UniProt Q15631)”, the “probe-labelled cysteine peptide fold change” value (10 µM) was -0.291 and the “probe-labelled cysteine peptide fold change” value (50 µM) was -0.282.
For “TUBA4A_P68366_4_MRECISVHVGQAGVQMGNACWELYCLEHGIQPDGQMPSDK (UniProt P68366)”, in that order: -0.0787 and -0.408.
The corresponding values for “UBR7_Q8N806_99+101_CDCGNSK (UniProt Q8N806)” are -0.364 and -1.41.
For “TXNDC9_O14530_94_ESENVVCHFYR (UniProt O14530)”, in that order: -0.0612 and -0.0184.
In the case of “TRIM56_Q9BRZ2_41_TLPCLHTYCQDCLAQLADGGR (UniProt Q9BRZ2)”, the “probe-labelled cysteine peptide fold change” value is, setting by setting: (10 µM) 0.238; (50 µM) 0.113.
For “TTLL12_Q14166_126_ESGLQAAHPNSIFLIDHAWTCR (UniProt Q14166)”, in that order: 0.0995 and 0.0514.
The corresponding values for TRIM5_Q9C035_95_VDHCAR (UniProt Q9C035) are -0.107 and -0.113.
Consider “UBR4_Q5T4S7_4890_KQQGYSTVSHFNIVHYDCHLAAVR (UniProt Q5T4S7)”, for which the “probe-labelled cysteine peptide fold change” value is 0.0563 (10 µM) and -0.151 (50 µM).
For “VPS37A_Q8NEZ2_375_TICHCR (UniProt Q8NEZ2)”, the “probe-labelled cysteine peptide fold change” value by setting is: (10 µM) 0.41; (50 µM) 1.08.
As for “UBA7_P41226_68_NLVLMGVGSLTLHDPHPTCWSDLAAQFLLSEQDLER (UniProt P41226)”, the “probe-labelled cysteine peptide fold change” value was 0.0506 (10 µM) and 0.33 (50 µM).
“UBA1_P22314_711_SLVLQRPQTWADCVTWACHHWHTQYSNNIR (UniProt P22314)”: the “probe-labelled cysteine peptide fold change” value is, setting by setting: (10 µM) -0.12; (50 µM) 0.238.
The corresponding values for “VPS16_Q9H269_763_SPIGYLPFVEICMK (UniProt Q9H269)” are 0.149 and 0.152.
For “TRIM59_Q8IWR1_10+13_MHNFEEELTCPICYSIFEDPR<|>IFT80_Q9P2H3-3_10+13_MHNFEEELTCPICYSIFEDPR (UniProt Q9P2H3+Q8IWR1)”, in that order: -0.194 and -1.63.
The corresponding values for “USP48_Q86UV5_512+514_WLDESTPTKPIDNHACLCSHDK (UniProt Q86UV5)” are -0.0825 and -1.16.
Regarding “UFC1_Q9Y3C8_116_ICLTDHFKPLWAR (UniProt Q9Y3C8)”, the “probe-labelled cysteine peptide fold change” value runs as follows: (10 µM) -0.183; (50 µM) -1.26.
For “USP14_P54578_257_CTESEEEEVTK (UniProt P54578)”, in that order: -0.254 and -0.167.
The corresponding values for “UBN1_Q9NPG3_765_ELSCQAPLNK (UniProt Q9NPG3)” are -0.169 and -0.168.
As for “TTC17_Q96AE7_725_CPECENSLK (UniProt Q96AE7)”, the “probe-labelled cysteine peptide fold change” value is, setting by setting: (10 µM) 0.113; (50 µM) 0.453.
The corresponding values for “UBA7_P41226_829_CQNYGIPPVNR (UniProt P41226)” are -0.03 and 0.153.
Regarding “VPS26B_Q4G0F5_334_TPSQLSDNNCRQ (UniProt Q4G0F5)”, the “probe-labelled cysteine peptide fold change” value is -0.205 (10 µM) and -0.321 (50 µM).
For “TRIM13_O60858_106_GHLGQPLNIFCLTDMQLICGICATR (UniProt O60858)”, in that order: 0.0739 and -0.215.
The corresponding values for “UBA3_Q8TBC4_28_MAVDGGCGDTGDWEGR (UniProt Q8TBC4)” are -0.245 and -0.0349.
The corresponding values for “TRIM28_Q13263_717_VLLALFCHEPCR (UniProt Q13263)” are 0.00318 and 0.0176.
As to TPX2_Q9ULW0_301_GCTIVK (UniProt Q9ULW0), the “probe-labelled cysteine peptide fold change” value runs as follows: (10 µM) 0.583; (50 µM) 0.294.
For “TYSND1_Q2T9J0_17_AAEQAGCMVSASR (UniProt Q2T9J0)”, in that order: 0.0109 and 0.0758.
The corresponding values for “TWSG1_Q9GZX9_185_ISCESMGASK (UniProt Q9GZX9)” are -0.121 and -0.0863.
With “UCK2_Q9BZX2_197_PAFEEFCLPTK (UniProt Q9BZX2)”, the “probe-labelled cysteine peptide fold change” value reads like this: (10 µM) -0.0609; (50 µM) 0.255.
As to “USP9Y_O00507_674_DGQLWLCAPQAK (UniProt O00507)”, the “probe-labelled cysteine peptide fold change” value is -0.00329 (10 µM) and -0.161 (50 µM).
With “TXNDC5_Q8NBS9_350+353_FYAPWCGHCK (UniProt Q8NBS9)”, the “probe-labelled cysteine peptide fold change” value is, setting by setting: (10 µM) -0.375; (50 µM) -1.05.
“TXNRD2_Q9NNW7_279_GCAPSR (UniProt Q9NNW7)”: the “probe-labelled cysteine peptide fold change” value was found to be 0.0601 (10 µM) and 1.36 (50 µM).
For “TRPM2_O94759_72_ECVYFVESSK (UniProt O94759)”, in that order: -0.0415 and -0.249.
For “TXN_P10599_32_LVVVDFSATWCGPCK (UniProt P10599)”, in that order: -0.415 and -0.638.
For the target “UBR2_Q8IWV8_1717_GNPLHLCK (UniProt Q8IWV8)”, the “probe-labelled cysteine peptide fold change” value by setting is: (10 µM) -0.263; (50 µM) -1.31.
For “TRIM33_Q9UPN9_276_KKEDVSESVGASGQRPVFCPVHK (UniProt Q9UPN9)”, in that order: -0.0301 and -0.148.
For “TXNIP_Q9H3M7_170_KVSCMFIPDGR (UniProt Q9H3M7)”, in that order: 0.205 and -1.47.
